Experimental data from PubChem BioAssay (NCATS).
Records with an inconclusive call do not appear. Entries that show only a call come without a potency. Calls of active or inactive are those of the source. Calls follow the shape of the dose curve; as a rule, active = well fitted curve in the direction sought with a large enough effect; inconclusive = small, poorly fitted or top-dose-only effect, or another doubt; inactive = no such curve, though single readings can be large; an effect the other way counts as inactive or inconclusive.

Target: Lysine-specific demethylase 5B (Homo sapiens) (UniProt Q9UGL1)
Sequence (Q9UGL1 whole entry, looked up): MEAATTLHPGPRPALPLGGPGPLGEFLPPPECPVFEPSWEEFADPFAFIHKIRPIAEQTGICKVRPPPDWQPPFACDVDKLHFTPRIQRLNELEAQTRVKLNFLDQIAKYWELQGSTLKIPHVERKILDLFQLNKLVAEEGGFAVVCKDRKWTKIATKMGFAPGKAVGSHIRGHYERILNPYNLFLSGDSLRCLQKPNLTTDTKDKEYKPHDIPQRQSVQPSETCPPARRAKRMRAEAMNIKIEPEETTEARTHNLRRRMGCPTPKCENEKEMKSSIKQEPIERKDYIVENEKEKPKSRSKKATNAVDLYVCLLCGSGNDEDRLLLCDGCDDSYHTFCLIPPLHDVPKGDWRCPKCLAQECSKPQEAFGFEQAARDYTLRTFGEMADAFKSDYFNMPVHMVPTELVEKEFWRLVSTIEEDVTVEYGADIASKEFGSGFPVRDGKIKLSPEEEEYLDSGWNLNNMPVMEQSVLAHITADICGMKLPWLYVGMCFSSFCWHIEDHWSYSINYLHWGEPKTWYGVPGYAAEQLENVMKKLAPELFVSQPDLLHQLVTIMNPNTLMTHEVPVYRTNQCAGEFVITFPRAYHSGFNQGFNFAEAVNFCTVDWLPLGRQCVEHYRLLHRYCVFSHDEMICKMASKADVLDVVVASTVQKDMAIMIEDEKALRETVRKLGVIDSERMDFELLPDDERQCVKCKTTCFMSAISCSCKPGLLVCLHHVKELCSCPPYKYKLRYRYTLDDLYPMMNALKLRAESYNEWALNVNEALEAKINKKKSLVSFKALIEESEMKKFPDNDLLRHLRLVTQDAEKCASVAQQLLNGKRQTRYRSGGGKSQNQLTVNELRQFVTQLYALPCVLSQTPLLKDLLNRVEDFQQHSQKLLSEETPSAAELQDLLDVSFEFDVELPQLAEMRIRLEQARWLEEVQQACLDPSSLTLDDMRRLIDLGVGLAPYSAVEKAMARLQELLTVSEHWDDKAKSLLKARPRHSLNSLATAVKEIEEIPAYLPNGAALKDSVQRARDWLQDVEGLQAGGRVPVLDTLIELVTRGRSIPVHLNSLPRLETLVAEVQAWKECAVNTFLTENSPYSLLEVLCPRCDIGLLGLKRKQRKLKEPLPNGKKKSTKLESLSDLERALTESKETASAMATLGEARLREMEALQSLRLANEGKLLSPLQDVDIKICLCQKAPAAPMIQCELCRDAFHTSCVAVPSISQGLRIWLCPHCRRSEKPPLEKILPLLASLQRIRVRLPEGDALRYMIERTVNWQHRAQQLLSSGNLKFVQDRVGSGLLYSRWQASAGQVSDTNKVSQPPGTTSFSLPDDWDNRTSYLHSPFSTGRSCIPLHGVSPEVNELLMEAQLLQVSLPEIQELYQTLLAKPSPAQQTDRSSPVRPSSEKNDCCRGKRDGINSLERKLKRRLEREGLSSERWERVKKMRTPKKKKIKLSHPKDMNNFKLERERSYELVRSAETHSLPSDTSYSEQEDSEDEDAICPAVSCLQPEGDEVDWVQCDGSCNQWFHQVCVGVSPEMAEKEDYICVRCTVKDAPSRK
Assay: Optimization screen for KDM5B Histone Demethylases FDH coupled qHTS against the LOPAC library (AID 1347166); also: potency is read from the fitted curve at half-maximal effect
Settings: KDM5B demethylation, FDH-coupled NADH fluorescence (FDH is formaldehyde dehydrogenase); series mostly up to 57.5 µM
Outline: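 KDM5BDeltaAP (200nM final) in 50mM HEPES pH 7.5, 0.01% Tween-20 was preincubated with compound for 10 min at room temperature. A substrate mix of 12.5uM H3K4Me3, 25uM a-ketoglutarate, ascorbate, Fe2+, NAD+ and formaldehyde dehydrogenase was then added. NADH fluorescence (340/450 nm) was read initially and after 30 min.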

Row | Compound | Potency
1 | C[C@@H]1[C@@H]2Cc3ccc(O)cc3[C@@]1(C)CCN2CC1CC1 | inactive
2 | CO[C@H]1CC=C2CCN3CCC4=C(CC(=O)OC4)[C@]23C1 | inactive
3 | NC(C(=O)O)c1cc(=O)[nH]o1 (configuration not stated) | inactive
4 | CCCC[N+]1(C)C2CC(OC(=O)[C@H](CO)c3ccccc3)CC1C1OC12 (some centres not stated) | inactive
5 | C[C@@H]1O[C@H](C[N+](C)(C)C)CS1 | inactive
6 | C[N+](C)(C)CCOC(=O)CBr | inactive
7 | CN1CCC(c2c[nH]c3ccc(O)cc23)CC1 | inactive
8 | Ic1ccccc1CNC1C2CCN(CC2)C1C(c1ccccc1)c1ccccc1 (configuration not stated) | inactive
9 | NCCCP(=O)(O)O | inactive
10 | CC1(C(=O)O)C2CCC(O2)C1(C)C(=O)O (configuration not stated) | inactive
11 | CN1CC[C@@]2(C)c3cc(O)ccc3N(C)C12 (some centres not stated) | 2.51 µM (active)
12 | COc1ccc(OC)c(C(O)C(C)N)c1 (configuration not stated) | inactive
13 | N[C@@]1(C(=O)O)CC[C@@H](C(=O)O)C1 | inactive
14 | CN(C(=O)Cc1ccc(Cl)c(Cl)c1)C(CN1CCCC1)c1cccc(OCC(=O)O)c1 (configuration not stated) | inactive
15 | CC(N)c1cccc(Cl)c1Cl (configuration not stated) | inactive
16 | COc1ccc2[nH]cc(CCN)c2c1 | inactive
17 | NC(N)=NOCC[C@H](N)C(=O)O | inactive
18 | CCCn1c(C)c(C(=O)c2ccc3ccccc3c2)c2ccccc21 | inactive
19 | OC1CCCCC1N1CCC(c2ccccc2)CC1 (configuration not stated) | inactive
20 | COc1ccc2[nH]c3c(c2c1)CCNC3 | inactive
21 | CCCN(CCC)[C@H]1CCc2c(F)ccc(O)c2C1 | inactive
22 | C=CCN1C[C@@H](C)N([C@H](c2ccc(C(=O)N(CC)CC)cc2)c2cccc(OC)c2)C[C@@H]1C | inactive
23 | C[C@@H]1O[C@@H](O[C@H]2C[C@@H](O)[C@]3(CO)[C@@H]4C(CC[C@]3(O)C2)[C@@]2(O)CC[C@H]([C@@H]3COC(=O)C3)[C@@]2(C)C[C@H]4O)[C@H](O)[C@H](O)[C@H]1O (some centres not stated) | inactive
24 | COc1ccc2c(c1)C13CCCCC1C(C2)N(C)CC3 (configuration not stated) | inactive
25 | CN1C2CCC1CC(OC(c1ccccc1)c1ccccc1N)C2 (configuration not stated) | inactive
26 | CC(C)NP(=O)(NC(C)C)OP(=O)(NC(C)C)NC(C)C | inactive
27 | CCCN1CC[C@@H]2c3cc(O)ccc3CC[C@@H]21 | inactive
28 | CC(Cc1ccc(OCC(=O)O)cc1)NCC(O)c1cccc(Cl)c1 (configuration not stated) | inactive

Tested on: not listed separately
Assay: Vero cells viability qHTS for Zika virus inhibitors (AID 1347167)
Settings: cytotoxicity counter-screen (Zika); series mostly up to 45.9 µM
Outline: (§1)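 Luminescent ATP readout (CellTiter Glo) after 30 min at 37 degrees C gives viability; cells in DMEM + 4% FBS were treated 24 to 48 hours with compound, following overnight attachment.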

Row | Compound | outcome
29 | C[C@@H]1[C@@H]2Cc3ccc(O)cc3[C@@]1(C)CCN2CC1CC1 | inactive
30 | CC[C@H](C)[C@H]1O[C@]2(C=C[C@@H]1C)C[C@@H]1C[C@@H](C/C=C(\C)[C@@H](O[C@H]3C[C@H](OC)[C@@H](O[C@H]4C[C@H](OC)[C@@H](O)[C@H](C)O4)[C@H](C)O3)[C@@H](C)/C=C/C=C3\CO[C@@H]4[C@H](O)C(C)=C[C@@H](C(=O)O1)[C@]34O)O2 | inactive
31 | O=c1ccc2[nH]cc(C3=CCNCC3)c2[nH]1 | inactive

Tested on: not listed separately
Assay: HepG2 cells viability qHTS for Zika virus inhibitors (AID 1347168)
Settings: Zika counter-screen; series mostly up to 45.9 µM
Outline: as §1

Row | Compound | outcome
32 | C[C@@H]1[C@@H]2Cc3ccc(O)cc3[C@@]1(C)CCN2CC1CC1 | inactive
33 | CC[C@H](C)[C@H]1O[C@]2(C=C[C@@H]1C)C[C@@H]1C[C@@H](C/C=C(\C)[C@@H](O[C@H]3C[C@H](OC)[C@@H](O[C@H]4C[C@H](OC)[C@@H](O)[C@H](C)O4)[C@H](C)O3)[C@@H](C)/C=C/C=C3\CO[C@@H]4[C@H](O)C(C)=C[C@@H](C(=O)O1)[C@]34O)O2 | inactive
34 | O=c1ccc2[nH]cc(C3=CCNCC3)c2[nH]1 | inactive

Tested on: not listed separately
Assay: Tertiary RLuc qRT-PCR qHTS assay for Zika virus inhibitors (AID 1347169); also: nearly all actives have a fitted effect of over 55% in size; also: potency is read from the fitted curve at half-maximal effect; as to activity change, negative = inhibition: top concentration of the series differs between compounds
Settings: infected Vero cells, reporter luminescence, 48-72 h; series mostly up to 45.9 µM
Outline: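 Vero cells (1,000/well) infected with recombinant ZIKV-RLuc (Cambodian) at MOI 1-2 after compound addition, 48-72 hrs at 37 degrees C. Live-cell Renilla luciferase substrate added; luminescence read after 1-1.5 hrs.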

Row | Compound | Potency | activity change, negative = inhibition
35 | C[C@@H]1[C@@H]2Cc3ccc(O)cc3[C@@]1(C)CCN2CC1CC1 | inactive | –
36 | CCN1CC2(COC)C3[C@@H](OC)C4C1C3(C1C[C@]3(O)[C@H](OC(=O)c5ccccc5)C1[C@]4(OC(C)=O)[C@@H](O)[C@@H]3OC)[C@H](OC)C[C@H]2O (some centres not stated) | inactive | –
37 | COc1c(C(C)C)cc2c(c1O)[C@@]1(C(=O)O)CCCC(C)(C)C1CC2 (some centres not stated) | inactive | –
38 | Oc1cc(Cl)c(Cl)cc1Cl | – | -13.8% [at 5.25 µM] (inactive)
39 | O=C1OC2(c3cc(Br)c(O)cc3Oc3c2cc(Br)c(O)[c]3[Hg])c2ccccc21 (configuration not stated) | – | -7.05% [at 0.566 µM] (inactive)
40 | COC(=O)C1(C)CCC(O)C2(C)c3cc(O)c(C(C)C)cc3C(O)C(OC(C)=O)C12 (configuration not stated) | inactive | –
41 | CC[C@H](C)[C@H]1O[C@]2(C=C[C@@H]1C)C[C@@H]1C[C@@H](C/C=C(\C)[C@@H](O[C@H]3C[C@H](OC)[C@@H](O[C@H]4C[C@H](OC)[C@@H](O)[C@H](C)O4)[C@H](C)O3)[C@@H](C)/C=C/C=C3\CO[C@@H]4[C@H](O)C(C)=C[C@@H](C(=O)O1)[C@]34O)O2 | 20.8 µM (active) | –
42 | O=c1ccc2[nH]cc(C3=CCNCC3)c2[nH]1 | inactive | –
